# Measurements from PubChem BioAssay.
# Calls of active or inactive are those of the source.
# Key:
# [1] = system: PRMT1 (protein arginine N-methyltransferase 1); assay: PRMT1 binders on small-molecule microarrays, primary screen, biochemical, small-molecule microarray, 635 nm fluorescence (AID 1088); conditions: small-molecule microarray binding, higher = more signal;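 note: binding of Prmt1 protein to compounds spotted on small-molecule microarray slides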
# [2] = yeast growth modulation, basal conditions, primary screen, YJM789 clinical isolate, OD600, 24 h (AID 1089);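 note: growth of clinical yeast isolate S. cerevisiae YJM 789 seeded 1000 cells per well; test concentration not given here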; conditions: S. cerevisiae YJM789 growth, higher = more signal, called active from +8 up or from −8 down
# [3] = fission yeast growth modulation, primary screen, strain 972, OD600, 24 h, no modulator (AID 1090);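 note: basal condition with compound alone and no growth modifier present; test concentration not given here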; conditions: S. pombe 972 growth, higher = more signal, called active from +8 up or from −8 down
# [4] = S. cerevisiae growth modulation with rapamycin, primary screen, strain BY4716, OD600, 96 h (AID 1091); conditions: higher = more signal, called active from +8 up or from −8 down; note: test concentration not given here
# [5] = target: Torsin-1A-interacting protein 2 (Homo sapiens) (UniProt Q8NFQ8); assay: LULL1 binders on small-molecule microarray, primary screen, cell lysate, human LULL1 lysate, 635/667 nm fluorescence (AID 1092); conditions: hLULL1 lysate binding, 635 nm fluorescence, higher = more signal;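 note: probe is lysate of COS7 cells overexpressing human LULL1; score merges per-feature 667 nm fluorescence with signal-to-noise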
# Torsin-1A-interacting protein 2 (Homo sapiens), sequence (Q8NFQ8 whole entry, looked up): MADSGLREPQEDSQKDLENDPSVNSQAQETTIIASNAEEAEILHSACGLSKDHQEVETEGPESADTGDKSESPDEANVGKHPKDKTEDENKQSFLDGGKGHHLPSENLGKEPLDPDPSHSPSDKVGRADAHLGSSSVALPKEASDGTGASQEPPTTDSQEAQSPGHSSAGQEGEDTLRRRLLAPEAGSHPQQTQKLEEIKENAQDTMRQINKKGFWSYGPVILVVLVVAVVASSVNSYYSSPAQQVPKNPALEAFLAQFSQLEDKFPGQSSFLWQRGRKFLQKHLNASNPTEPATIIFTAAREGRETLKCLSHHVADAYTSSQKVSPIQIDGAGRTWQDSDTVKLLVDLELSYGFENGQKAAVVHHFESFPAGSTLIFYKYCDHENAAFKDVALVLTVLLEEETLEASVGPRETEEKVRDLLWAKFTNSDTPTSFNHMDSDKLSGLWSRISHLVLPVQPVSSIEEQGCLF
# [6] = E. coli growth modulation, two-sided OD650, primary screen, E. coli filamentation project, strain DRC41, 24 h (AID 1093); conditions: OD650, 24 h, higher = more signal, called active from +8 up or from −8 down;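 note: MC1000 strain lacking acrAB efflux and sulA so SOS filamentation is blocked; test concentration not given here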
# [7] = small-molecule microarray binders of probe aLefty2, primary screen, biochemical, biotinylated probe, 635/667 nm fluorescence (AID 1094); conditions: higher = more signal;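 note: score merges spot fluorescence near 667 nm with spot signal-to-noise ratio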
# [8] = system: Noggin (protein binding on small-molecule microarray); assay: Noggin binders on small-molecule microarray, primary screen, biochemical, 635/667 nm fluorescence (AID 1095); conditions: 635 nm fluorescence, higher = more signal;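 note: score merges 667 nm feature fluorescence with signal to noise over triplicate slides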
# [9] = target: Neurogenic locus notch homolog protein 3 (Homo sapiens) (UniProt Q9UM47); assay: NOTCH3 binders on small-molecule microarray, primary screen, biochemical, 635/667 nm fluorescence (AID 1096); conditions: NOTCH3 binding, 635 nm fluorescence, higher = more signal
# Neurogenic locus notch homolog protein 3 (Homo sapiens), sequence (Q9UM47 whole entry, looked up): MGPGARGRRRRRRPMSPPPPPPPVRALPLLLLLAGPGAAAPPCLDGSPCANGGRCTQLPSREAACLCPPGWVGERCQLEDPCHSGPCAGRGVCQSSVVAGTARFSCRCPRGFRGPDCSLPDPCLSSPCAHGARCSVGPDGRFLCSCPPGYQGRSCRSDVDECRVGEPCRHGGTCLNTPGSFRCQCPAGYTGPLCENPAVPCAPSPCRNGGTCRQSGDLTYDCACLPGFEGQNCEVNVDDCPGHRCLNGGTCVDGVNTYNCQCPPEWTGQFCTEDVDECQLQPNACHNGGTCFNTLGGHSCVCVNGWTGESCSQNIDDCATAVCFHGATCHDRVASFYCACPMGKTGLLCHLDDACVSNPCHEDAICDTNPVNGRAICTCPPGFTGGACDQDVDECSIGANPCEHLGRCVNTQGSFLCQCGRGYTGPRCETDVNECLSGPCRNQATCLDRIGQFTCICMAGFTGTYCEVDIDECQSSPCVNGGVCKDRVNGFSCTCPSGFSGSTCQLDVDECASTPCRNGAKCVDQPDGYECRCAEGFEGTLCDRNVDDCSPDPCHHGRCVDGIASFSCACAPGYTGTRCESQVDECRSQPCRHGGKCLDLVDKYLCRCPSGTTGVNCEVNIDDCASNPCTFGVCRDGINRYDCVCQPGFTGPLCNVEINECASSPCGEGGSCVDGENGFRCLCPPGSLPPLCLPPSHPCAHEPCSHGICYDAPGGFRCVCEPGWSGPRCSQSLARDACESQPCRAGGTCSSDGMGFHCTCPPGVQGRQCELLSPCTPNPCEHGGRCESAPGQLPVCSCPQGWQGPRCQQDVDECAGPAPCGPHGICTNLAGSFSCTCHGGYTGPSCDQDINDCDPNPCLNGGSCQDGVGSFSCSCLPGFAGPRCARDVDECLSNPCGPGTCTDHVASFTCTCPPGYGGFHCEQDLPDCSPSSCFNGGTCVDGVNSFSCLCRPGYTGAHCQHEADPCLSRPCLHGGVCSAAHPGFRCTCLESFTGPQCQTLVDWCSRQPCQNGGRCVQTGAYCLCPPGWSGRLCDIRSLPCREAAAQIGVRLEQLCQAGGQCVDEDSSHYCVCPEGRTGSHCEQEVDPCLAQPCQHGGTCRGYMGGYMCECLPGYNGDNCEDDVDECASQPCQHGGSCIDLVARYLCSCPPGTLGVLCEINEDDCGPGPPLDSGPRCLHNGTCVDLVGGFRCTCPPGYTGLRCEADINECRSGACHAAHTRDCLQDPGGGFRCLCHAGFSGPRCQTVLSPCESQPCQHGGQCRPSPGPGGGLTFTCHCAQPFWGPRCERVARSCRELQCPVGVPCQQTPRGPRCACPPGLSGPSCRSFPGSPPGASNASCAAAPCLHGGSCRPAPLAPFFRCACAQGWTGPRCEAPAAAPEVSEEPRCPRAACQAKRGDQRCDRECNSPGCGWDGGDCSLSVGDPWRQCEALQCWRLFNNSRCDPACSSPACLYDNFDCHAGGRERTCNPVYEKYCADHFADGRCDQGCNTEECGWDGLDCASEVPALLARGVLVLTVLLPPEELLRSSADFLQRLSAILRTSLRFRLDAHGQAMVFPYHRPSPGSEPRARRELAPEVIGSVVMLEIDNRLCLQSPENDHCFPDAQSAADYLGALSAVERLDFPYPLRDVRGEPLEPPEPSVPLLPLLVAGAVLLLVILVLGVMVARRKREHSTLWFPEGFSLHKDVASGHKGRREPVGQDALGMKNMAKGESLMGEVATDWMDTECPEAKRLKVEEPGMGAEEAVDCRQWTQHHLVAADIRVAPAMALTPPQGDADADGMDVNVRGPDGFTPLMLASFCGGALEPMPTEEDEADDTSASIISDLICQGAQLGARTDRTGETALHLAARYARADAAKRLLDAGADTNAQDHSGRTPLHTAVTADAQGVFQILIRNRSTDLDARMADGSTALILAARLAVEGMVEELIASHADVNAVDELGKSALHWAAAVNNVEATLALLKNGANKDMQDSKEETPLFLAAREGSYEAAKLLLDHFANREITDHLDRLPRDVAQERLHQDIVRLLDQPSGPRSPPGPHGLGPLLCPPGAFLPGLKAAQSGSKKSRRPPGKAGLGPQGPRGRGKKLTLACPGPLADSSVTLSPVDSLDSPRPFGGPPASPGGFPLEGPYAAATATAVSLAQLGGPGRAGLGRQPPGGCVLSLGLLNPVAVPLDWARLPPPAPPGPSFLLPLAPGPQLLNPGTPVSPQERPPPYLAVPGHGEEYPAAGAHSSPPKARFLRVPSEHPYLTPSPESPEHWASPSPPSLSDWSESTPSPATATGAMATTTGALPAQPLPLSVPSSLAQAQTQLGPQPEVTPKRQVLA
# [10] = small-molecule microarray binders of probe aEGFR, primary screen, biochemical, biotinylated probe, 635/667 nm fluorescence (AID 1097); conditions: higher = more signal;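 note: probe is a biotinylated anti-EGFR antibody binding compounds printed on slides; score combines fluorescence near 667 nm and signal to noise of each spot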
# [11] = system: Plasmodium falciparum Sir2 (PF13_0152, Sir2A); assay: pfSir2 binders on small-molecule microarrays, primary screen, biochemical, small-molecule microarray, 635 nm fluorescence (AID 1098); conditions: small-molecule microarray binding, fluorescence 635 nm; higher = more signal;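 note: score merges spot fluorescence intensity with its signal-to-noise ratio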
# [12] = small-molecule microarray binders of probe aDKK1, primary screen, biochemical, biotinylated probe, 635/667 nm fluorescence (AID 1099); conditions: higher = more signal;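 note: score merges 667nm spot fluorescence with signal to noise across triplicate slides; reference of the scale not given here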
# [13] = small-molecule microarray binders of probe aCHRDL2, primary screen, biochemical, biotinylated probe, 635/667 nm fluorescence (AID 1100); conditions: higher = more signal
# [14] = splicing luciferase reporter signal modulators, primary screen, spliceosome inhibition project, cell-based, HEK293, splice +/- reporter (AID 1101); conditions: luminescence, 24 h, higher = more signal, called active from +8 up or from −8 down;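 note: HEK293 cells carrying a splicing-competent luciferase reporter gene; test concentration not given here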
# [15] = target: Fibroblast growth factor 10 (Homo sapiens) (UniProt O15520); assay: FGF10 binders on small-molecule microarrays, primary screen, biochemical, small-molecule microarray, 635 nm fluorescence (AID 1102); conditions: FGF10 binding, fluorescence 635 nm, higher = more signal
# Fibroblast growth factor 10 (Homo sapiens), sequence (O15520 whole entry, looked up): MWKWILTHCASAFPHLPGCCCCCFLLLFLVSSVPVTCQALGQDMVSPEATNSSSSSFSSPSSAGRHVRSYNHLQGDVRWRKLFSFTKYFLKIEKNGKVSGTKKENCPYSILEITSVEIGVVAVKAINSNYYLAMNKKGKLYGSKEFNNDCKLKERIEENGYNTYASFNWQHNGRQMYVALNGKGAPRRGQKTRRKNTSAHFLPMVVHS
# [16] = system: glycogen synthase kinase-3 (GSK3A per assay name; protocol says GSK3B); assay: GSK3 binders on small-molecule microarrays, primary screen, biochemical, small-molecule microarray, 635 nm fluorescence, GSK3A (AID 1103); conditions: small-molecule microarray binding, fluorescence 635 nm; higher = more signal; note: the record names both GSK3A and GSK3B
# [17] = target: Epidermal growth factor receptor (Homo sapiens) (UniProt P00533); assay: EGFR binders on small-molecule microarrays, primary screen, biochemical, small-molecule microarray, 635 nm fluorescence (AID 1104); conditions: EGFR binding, higher = more signal;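 note: score merges 667 nm emission intensity with spot signal to noise over triplicate slides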
# Epidermal growth factor receptor (Homo sapiens), sequence (P00533 whole entry, looked up): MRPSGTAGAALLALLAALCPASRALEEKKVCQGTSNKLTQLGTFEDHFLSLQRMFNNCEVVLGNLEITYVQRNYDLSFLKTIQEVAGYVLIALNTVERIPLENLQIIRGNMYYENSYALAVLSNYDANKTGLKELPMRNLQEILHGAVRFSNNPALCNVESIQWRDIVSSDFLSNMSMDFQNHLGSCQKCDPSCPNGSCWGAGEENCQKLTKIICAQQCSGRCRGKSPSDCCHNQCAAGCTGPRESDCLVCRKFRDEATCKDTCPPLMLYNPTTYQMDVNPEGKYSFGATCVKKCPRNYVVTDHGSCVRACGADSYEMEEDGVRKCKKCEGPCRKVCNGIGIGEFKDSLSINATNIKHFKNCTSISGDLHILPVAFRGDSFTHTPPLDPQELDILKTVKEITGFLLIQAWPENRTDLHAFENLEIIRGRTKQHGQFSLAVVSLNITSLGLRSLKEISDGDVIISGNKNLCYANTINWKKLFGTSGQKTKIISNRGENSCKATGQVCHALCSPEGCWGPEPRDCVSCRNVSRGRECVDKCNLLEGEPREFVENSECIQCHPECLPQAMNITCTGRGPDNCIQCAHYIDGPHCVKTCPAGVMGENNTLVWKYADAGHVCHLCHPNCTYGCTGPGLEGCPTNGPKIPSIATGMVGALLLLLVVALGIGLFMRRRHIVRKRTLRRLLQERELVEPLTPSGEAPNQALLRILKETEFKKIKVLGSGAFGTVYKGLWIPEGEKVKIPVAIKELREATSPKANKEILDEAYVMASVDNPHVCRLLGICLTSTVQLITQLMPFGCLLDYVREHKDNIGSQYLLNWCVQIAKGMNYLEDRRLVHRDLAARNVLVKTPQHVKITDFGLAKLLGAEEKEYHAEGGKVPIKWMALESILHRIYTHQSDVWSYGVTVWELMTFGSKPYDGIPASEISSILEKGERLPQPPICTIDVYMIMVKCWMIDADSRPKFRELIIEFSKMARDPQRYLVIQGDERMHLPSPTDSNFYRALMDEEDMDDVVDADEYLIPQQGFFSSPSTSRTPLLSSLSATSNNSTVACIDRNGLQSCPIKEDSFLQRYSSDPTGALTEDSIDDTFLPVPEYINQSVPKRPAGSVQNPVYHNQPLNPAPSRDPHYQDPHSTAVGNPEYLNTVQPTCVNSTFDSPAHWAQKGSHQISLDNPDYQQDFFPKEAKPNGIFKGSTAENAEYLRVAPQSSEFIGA
# [18] = target: Follistatin-related protein 3 (Homo sapiens) (UniProt O95633); assay: FSTL3 binders on small-molecule microarrays, primary screen, biochemical, small-molecule microarray, 635 nm fluorescence (AID 1105); conditions: FSTL3 binding, higher = more signal;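 note: score merges emission near 667 nm and signal to noise per printed spot across three slides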
# Follistatin-related protein 3 (Homo sapiens), sequence (O95633 whole entry, looked up): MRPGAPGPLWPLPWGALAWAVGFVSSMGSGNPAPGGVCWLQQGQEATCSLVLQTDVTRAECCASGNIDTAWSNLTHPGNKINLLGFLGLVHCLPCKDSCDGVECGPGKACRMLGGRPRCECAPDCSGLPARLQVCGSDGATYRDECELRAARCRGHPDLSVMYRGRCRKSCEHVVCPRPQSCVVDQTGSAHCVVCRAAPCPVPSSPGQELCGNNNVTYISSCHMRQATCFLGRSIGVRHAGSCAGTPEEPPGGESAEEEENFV
# [19] = target: Dickkopf-related protein 1 (Homo sapiens) (UniProt O94907); assay: DKK1 binders on small-molecule microarrays, primary screen, biochemical, small-molecule microarray, 635 nm fluorescence scan (AID 1106); conditions: DKK1 binding, higher = more signal;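 note: score merges emission near 667 nm with signal to noise over three replicate slides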
# Dickkopf-related protein 1 (Homo sapiens), sequence (O94907 whole entry, looked up): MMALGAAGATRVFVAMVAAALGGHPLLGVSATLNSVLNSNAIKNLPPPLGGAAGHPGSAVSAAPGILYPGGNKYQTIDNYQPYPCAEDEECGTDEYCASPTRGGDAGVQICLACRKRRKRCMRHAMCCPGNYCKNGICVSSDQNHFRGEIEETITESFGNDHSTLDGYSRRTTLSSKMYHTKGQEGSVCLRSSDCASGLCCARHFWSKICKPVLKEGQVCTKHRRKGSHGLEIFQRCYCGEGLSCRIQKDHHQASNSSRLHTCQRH
# [20] = system: Inhibin beta A chain (activin A); assay: INHBA (activin A) binders on microarrays, primary screen, biochemical, small-molecule microarray, 635 nm fluorescence scan (AID 1107); conditions: small-molecule microarray binding, higher = more signal;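 note: mouse activin A protein probed at 4.33 µg/mL on printed slides; score merges bound-protein fluorescence near 667 nm with spot signal-to-noise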
Compound,composite z-score [1],z-score [2],z-score [3],z-score [4],composite z-score [5],z-score [6],composite z-score [7],composite z-score [8],composite z-score [9],composite z-score [10],composite z-score [11],composite z-score [12],composite z-score [13],z-score [14],composite z-score [15],composite z-score [16],composite z-score [17],composite z-score [18],composite z-score [19],composite z-score [20]
COc1ccc([Si](C)(C)[C@H]2[C@H](CCO)O[C@@]3(C(=O)N(Cc4ccccc4)c4ccc(N(C=O)c5ccccc5)cc43)[C@@H]2C)cc1,1.57,-0.347 (inactive),1.08 (inactive),20.3 (active),1.65,0.773 (inactive),-0.182,0.513,1.09,-0.0121,0.638,0.0036,-0.19,-0.663 (inactive),0.651,-0.273,0.0677,0.618,0.167,0.2
CCCC=C(CCC)[C@@H](NS(=O)(=O)c1ccc(Cl)cc1)c1ccccc1,0.61,0.286 (inactive),0.319 (inactive),1.61 (inactive),1.1,-0.829 (inactive),-0.0916,-0.135,-0.682,-0.125,0.6,0.619,0.951,-1.69 (inactive),-0.686,-1.03,-0.972,-1.29,-0.979,0.351
C=CC[C@]1(C(=O)NCc2ccccc2)COC(c2ccc(OCCCO)cc2)=N1,0.822,-1.4 (inactive),-4.95 (inactive),-1.22 (inactive),2.87,1.34 (inactive),0.843,-1,-0.447,-0.0675,1.49,1.43,1.6,0.589 (inactive),-0.215,-0.9,-1.47,0.101,-0.301,0.792
CC1CC/C=C\[C@H]2OC34C=CCN(c5ccc(Cl)cc5)C(=O)[C@H]3N(CCCO)C(=O)[C@]4(C)C2C(=O)O1 (stereo not given in full),-1.33,0.0887 (inactive),-0.117 (inactive),1.13 (inactive),-0.265,-0.643 (inactive),-0.154,-0.774,-0.105,-0.151,0.312,-0.0782,0.717,0.453 (inactive),-1.32,-1.28,-1.1,-0.949,-1.42,0.596
CCCCC(=C=CC[C@@H](O)c1ccc(OCCO)cc1)C[C@@H](O)c1ccccn1,1.02,-0.374 (inactive),-1.07 (inactive),-0.689 (inactive),1.18,0.774 (inactive),-0.0825,0.888,0.409,-0.0787,0.381,-0.0087,-0.162,0.0171 (inactive),0.279,0.382,-0.123,0.588,0.414,0.981
CCCCN1CC=CC23O[C@@H]4C=CCOC(=O)[C@@H]4[C@H]2C(=O)N(C(CO)C(C)C)[C@@H]3C1=O (stereo not given in full),-0.453,-0.161 (inactive),-0.325 (inactive),0.752 (inactive),-1.06,-0.505 (inactive),-0.118,-0.319,-0.743,-0.217,-0.662,-0.353,-0.476,-0.116 (inactive),-0.372,-0.13,-0.759,0.0236,0.185,0.843
COc1ccc(CCNC(=O)[C@@]2(Sc3ccc(C)cc3)CC(=O)N(C(C)C)[C@@H]2c2ccc(CO)cc2)cc1,0.633,0.956 (inactive),0.0503 (inactive),0.088 (inactive),2.09,-0.015 (inactive),0.0507,-1.4,-1.15,-0.249,1.41,0.0055,0.983,0.239 (inactive),-0.855,-0.897,-2.03,-1.45,-2,-0.87
C=CC[C@@]12N=C(c3ccc(OCCCO)cc3)O[C@@H]1c1ccccc1N(Cc1ccccc1)C2=O,1.54,-0.965 (inactive),-1.53 (inactive),1.86 (inactive),3.14,1.12 (inactive),0.145,1.72,1.08,0.0631,1.55,1.36,1.08,-1.37 (inactive),1.26,1.34,0.657,1.48,0.904,1.12
C=C(COC)C(=O)CC[C@@H](OC(=O)c1cccnc1)c1cccc(OCCO)c1,1.37,-0.686 (inactive),-1.14 (inactive),-0.632 (inactive),1.35,0.726 (inactive),0.0932,0.873,0.693,-0.0922,0.709,0.119,0.618,3.33 (inactive),1.27,-0.284,-0.0749,0.652,0.284,1.37
CC=CC(O)C1C=CC2C(=O)N(C)C(=O)C2N1NC(=O)OC(C)(C)C (stereo not given),0.534,-0.219 (inactive),0.64 (inactive),0.0896 (inactive),0.522,-1.13 (inactive),-0.286,0.251,0.775,-0.0244,0.589,0.112,-0.388,1.54 (inactive),0.216,0.423,0.271,0.864,0.739,1.04
COc1ccccc1CN1C(=O)c2ccccc2[C@](Cc2ccccc2I)(C(=O)NCCCN(C)C)[C@@H]1c1ccc(CO)cc1,1.4,0.404 (inactive),-20.1 (active),-2.96 (inactive),3.04,-5.17 (inactive),-0.305,0.134,0.591,-0.355,1.2,-0.556,-0.376,-1.79 (inactive),-0.0448,1.22,0.221,0.158,0.0393,0.545
